Reference: the supplement of paper PMC8253809
Several values for one entry are separate records, joined by “and”; a condition that tells them apart may be missing. Equal entries are not always repeated.

Experiments:
Assay in all cases: growth inhibition (% activity, log2 RLU normalised to DMSO / staurosporine); higher = more growth inhibition
Conditions in all cases: 33 µM
DIPGX29 = system: DIPGX29 (H3.3 K27M diffuse intrinsic pontine glioma line)
How it was run: (§1)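 Approved drugs were tested in triplicate at a single final concentration of about 33 μM for 7 days at 37 °C, 5% CO2, on pHGG cell lines and H9-derived neural stem cells. Readout was CellTiter-Glo luminescence, log2-transformed and scaled per plate to % activity between solvent and positive control wells. The median over replicates gives the growth-inhibition value.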

DIPGX37 = system: DIPGX37 (H3.3 K27M diffuse intrinsic pontine glioma line)
How it was run: as §1

DIPGX7 = system: DIPGX7 (H3.3 K27M diffuse intrinsic pontine glioma line)
How it was run: as §1

DIPGX9 = system: DIPGX9 (diffuse intrinsic pontine glioma line)
How it was run: as §1

HGGX39 = system: HGGX39 (paediatric high-grade glioma line)
How it was run: as §1

HGGX6 = system: HGGX6 (H3.3 G34R paediatric high-grade glioma line)
How it was run: as §1

HNSC = system: HNSC
How it was run: as §1

SUDIPGIV = system: SUDIPGIV (diffuse intrinsic pontine glioma line)
How it was run: as §1

SUDIPGVI = system: SUDIPGVI (diffuse intrinsic pontine glioma line)
How it was run: as §1

SUDIPGXIII = system: SUDIPGXIII (diffuse intrinsic pontine glioma line)
How it was run: as §1

CC1(C)[C@H](C(=O)O)N2C(=O)C[C@H]2S1(=O)=O
growth inhibition (DIPGX29): 2.32% and -0.376% | growth inhibition (DIPGX37): -0.186% and 1.2% | growth inhibition (DIPGX7): 3.29% and 0.579% | growth inhibition (DIPGX9): 2.15% and 2.67% | growth inhibition (HGGX39): 4.9% and 2.16% | growth inhibition (HGGX6): 1.21% and -0.215% | growth inhibition (HNSC): 11.1% and 0.73% | growth inhibition (SUDIPGIV): 1.62% and -0.448% | growth inhibition (SUDIPGVI): 2.58% and 1.67% | growth inhibition (SUDIPGXIII): 0.364% and -0.373%

O=C(NCCO[N+](=O)[O-])c1cccnc1
growth inhibition (DIPGX29): -0.0278% | growth inhibition (DIPGX37): 2.96% | growth inhibition (DIPGX7): 1.16% | growth inhibition (DIPGX9): 1.21% | growth inhibition (HGGX39): 0.669% | growth inhibition (HGGX6): -4.02% | growth inhibition (HNSC): 46.8% | growth inhibition (SUDIPGIV): 0.797% | growth inhibition (SUDIPGVI): 1.67% | growth inhibition (SUDIPGXIII): -0.184%

N=C(N)N/N=C/c1c(Cl)cccc1Cl
growth inhibition (DIPGX29): 1.41% | growth inhibition (DIPGX37): 1.84% | growth inhibition (DIPGX7): 1.08% | growth inhibition (DIPGX9): 1.59% | growth inhibition (HGGX39): 4.69% | growth inhibition (HGGX6): 2.81% | growth inhibition (HNSC): 1.67% | growth inhibition (SUDIPGIV): 7.04% | growth inhibition (SUDIPGVI): 3.21% | growth inhibition (SUDIPGXIII): 1.52%

NNC(=O)c1ccncc1.Nc1ccc(C(=O)O)c(O)c1
growth inhibition (DIPGX29): 0.532% | growth inhibition (DIPGX37): 2.72% | growth inhibition (DIPGX7): 1.7% | growth inhibition (DIPGX9): 2.6% | growth inhibition (HGGX39): 2.23% | growth inhibition (HGGX6): 1.63% | growth inhibition (HNSC): -0.818% | growth inhibition (SUDIPGIV): 0.972% | growth inhibition (SUDIPGVI): 3.47% | growth inhibition (SUDIPGXIII): -1.36%

CN1C2CCCC1CC(NC(=O)c1nn(C)c3ccccc13)C2 (stereo not given)
growth inhibition (DIPGX29): 1.3% | growth inhibition (DIPGX37): -1.75% | growth inhibition (DIPGX7): 0.448% | growth inhibition (DIPGX9): 1.03% | growth inhibition (HGGX39): 1.66% | growth inhibition (HGGX6): 1.21% | growth inhibition (HNSC): 1.6% | growth inhibition (SUDIPGIV): 0.0415% | growth inhibition (SUDIPGVI): 1.95% | growth inhibition (SUDIPGXIII): 0.965%

CC[C@H]1OC(=O)[C@H](C)[C@@H](O[C@H]2C[C@@](C)(OC)[C@@H](O)[C@H](C)O2)[C@H](C)[C@@H](O[C@@H]2O[C@H](C)C[C@H](N(C)C)[C@H]2O)[C@](C)(O)C[C@@H](C)CN(C)[C@H](C)[C@@H](O)[C@]1(C)O
growth inhibition (DIPGX29): 2.6% and 0.58% | growth inhibition (DIPGX37): 0.972% and 0.639% | growth inhibition (DIPGX7): 2.78% and -0.0129% | growth inhibition (DIPGX9): 0.764% and 1.25% | growth inhibition (HGGX39): 1.94% and 0.554% | growth inhibition (HGGX6): 0.417% and 2.15% | growth inhibition (HNSC): -0.827% and -1.61% | growth inhibition (SUDIPGIV): -0.232% and -0.687% | growth inhibition (SUDIPGVI): -6.26% and 1.06% | growth inhibition (SUDIPGXIII): 1.93% and -0.434%

COc1ccccc1N1CCN(CC(O)COc2cccc3ccccc23)CC1 (stereo not given)
growth inhibition (DIPGX29): 0.825% | growth inhibition (DIPGX37): 1.5% | growth inhibition (DIPGX7): 3.11% | growth inhibition (DIPGX9): 4.27% | growth inhibition (HGGX39): 2.32% | growth inhibition (HGGX6): 1.78% | growth inhibition (HNSC): 0.281% | growth inhibition (SUDIPGIV): -1.37% | growth inhibition (SUDIPGVI): 0.873% | growth inhibition (SUDIPGXIII): -16%

Nc1cc(C(Cl)=C(Cl)Cl)c(S(N)(=O)=O)cc1S(N)(=O)=O
growth inhibition (DIPGX29): 0.128% | growth inhibition (DIPGX37): 3.1% | growth inhibition (DIPGX7): 1.7% | growth inhibition (DIPGX9): 0.825% | growth inhibition (HGGX39): 2.48% | growth inhibition (HGGX6): 1.57% | growth inhibition (HNSC): 1.89% | growth inhibition (SUDIPGIV): 1.51% | growth inhibition (SUDIPGVI): -1.12% | growth inhibition (SUDIPGXIII): 1.37%

Cc1c(NC(=O)c2cccnc2)c(=O)n(-c2ccccc2)n1C
growth inhibition (DIPGX29): 2.04% | growth inhibition (DIPGX37): 3.56% | growth inhibition (DIPGX7): 2.88% | growth inhibition (DIPGX9): 1.83% | growth inhibition (HGGX39): 2.64% | growth inhibition (HGGX6): 2.09% | growth inhibition (HNSC): 2.9% | growth inhibition (SUDIPGIV): 1.6% | growth inhibition (SUDIPGVI): 5.52% | growth inhibition (SUDIPGXIII): -1.54%

CCN(CC)CCOC(=O)C1(C2CCCCC2)CCCCC1
growth inhibition (DIPGX29): -1.15% | growth inhibition (DIPGX37): -1.5% | growth inhibition (DIPGX7): -1.55% | growth inhibition (DIPGX9): -2.17% | growth inhibition (HGGX39): -2.47% | growth inhibition (HGGX6): -0.591% | growth inhibition (HNSC): -1.91% | growth inhibition (SUDIPGIV): -0.751% | growth inhibition (SUDIPGVI): -0.615% | growth inhibition (SUDIPGXIII): 0.956%

NC[C@H]1O[C@H](O[C@H]2[C@H](O)[C@@H](O[C@H]3O[C@H](CO)[C@@H](O)[C@H](N)[C@H]3O)[C@H](N)C[C@@H]2N)[C@H](N)C[C@@H]1O
growth inhibition (DIPGX29): -1.1% | growth inhibition (DIPGX37): -0.159% | growth inhibition (DIPGX7): -0.415% | growth inhibition (DIPGX9): -0.0629% | growth inhibition (HGGX39): -1.03% | growth inhibition (HGGX6): 1.31% | growth inhibition (HNSC): -1.87% | growth inhibition (SUDIPGIV): -0.0713% | growth inhibition (SUDIPGVI): -0.514% | growth inhibition (SUDIPGXIII): -17.5%

CN1CCC(=C2c3ccccc3C=Cc3ccccc32)CC1
growth inhibition (DIPGX29): 1.58% | growth inhibition (DIPGX37): -0.405% | growth inhibition (DIPGX7): -0.277% | growth inhibition (DIPGX9): 2.34% | growth inhibition (HGGX39): 7.18% | growth inhibition (HGGX6): -0.0199% | growth inhibition (HNSC): 1.09% | growth inhibition (SUDIPGIV): 3.58% | growth inhibition (SUDIPGVI): 1.48% | growth inhibition (SUDIPGXIII): 1.93%

CCN(CCCc1ccccc1)CCCc1ccccc1
growth inhibition (DIPGX29): 2.04% | growth inhibition (DIPGX37): 0.545% | growth inhibition (DIPGX7): 5.69% | growth inhibition (DIPGX9): 0.438% | growth inhibition (HGGX39): 7.1% | growth inhibition (HGGX6): 5.46% | growth inhibition (HNSC): 4.87% | growth inhibition (SUDIPGIV): 0.248% | growth inhibition (SUDIPGVI): -1.23% | growth inhibition (SUDIPGXIII): -0.1%

C[C@H](Cn1cnc2c(N)ncnc21)OCP(=O)(O)O
growth inhibition (DIPGX29): -1.46% | growth inhibition (DIPGX37): -3.07% | growth inhibition (DIPGX7): -1.11% | growth inhibition (DIPGX9): -0.823% | growth inhibition (HGGX39): -1.24% | growth inhibition (HGGX6): -0.0212% | growth inhibition (HNSC): -0.925% | growth inhibition (SUDIPGIV): -2.6% | growth inhibition (SUDIPGVI): -0.383% | growth inhibition (SUDIPGXIII): 0.192%

CC(C)(Oc1ccc(Cl)cc1)C(=O)O
growth inhibition (DIPGX29): -2.6% | growth inhibition (DIPGX37): 1.37% | growth inhibition (DIPGX7): -0.722% | growth inhibition (DIPGX9): -1.38% | growth inhibition (HGGX39): 0.448% | growth inhibition (HGGX6): -2.21% | growth inhibition (HNSC): 5.23% | growth inhibition (SUDIPGIV): 0.614% | growth inhibition (SUDIPGVI): -0.459% | growth inhibition (SUDIPGXIII): -0.393%

c1ccc(CN(CC2=NCCN2)c2ccccc2)cc1
growth inhibition (DIPGX29): 1.93% | growth inhibition (DIPGX37): 1.36% | growth inhibition (DIPGX7): 0.575% | growth inhibition (DIPGX9): 3.38% | growth inhibition (HGGX39): 1.53% | growth inhibition (HGGX6): 0.0328% | growth inhibition (HNSC): 0.623% | growth inhibition (SUDIPGIV): -2.17% | growth inhibition (SUDIPGVI): 3.06% | growth inhibition (SUDIPGXIII): 0.969%

NCCc1ccc(O)c(O)c1
growth inhibition (DIPGX29): -0.86% | growth inhibition (DIPGX37): 1.63% | growth inhibition (DIPGX7): -0.591% | growth inhibition (DIPGX9): 0.714% | growth inhibition (HGGX39): 0.908% | growth inhibition (HGGX6): -1.23% | growth inhibition (HNSC): 5.73% | growth inhibition (SUDIPGIV): 1.26% | growth inhibition (SUDIPGVI): 0.907% | growth inhibition (SUDIPGXIII): -1.27%

O=C(O)C(=O)O.[NH-]C1CCCCC1[NH-].[Pt+2] (stereo not given)
growth inhibition (DIPGX29): -0.101% | growth inhibition (DIPGX37): 2.05% | growth inhibition (DIPGX7): -0.541% | growth inhibition (DIPGX9): 7.2% | growth inhibition (HGGX39): -0.76% | growth inhibition (HGGX6): 1.66% | growth inhibition (HNSC): 1.98% | growth inhibition (SUDIPGIV): -1.88% | growth inhibition (SUDIPGVI): 0.474% | growth inhibition (SUDIPGXIII): 1.07%

O=C(O)C1=CO[C@@H](O[C@@H]2O[C@H](CO)[C@@H](O)[C@H](O)[C@H]2O)[C@@H]2C(CO)=CC[C@H]12
growth inhibition (DIPGX29): -3.84% | growth inhibition (DIPGX37): -2.61% | growth inhibition (DIPGX7): -0.0942% | growth inhibition (DIPGX9): -1.59% | growth inhibition (HGGX39): -2.13% | growth inhibition (HGGX6): -4.13% | growth inhibition (HNSC): 9.11% | growth inhibition (SUDIPGIV): -1.22% | growth inhibition (SUDIPGVI): -7.67% | growth inhibition (SUDIPGXIII): -1.52%

Cc1ncc(C[n+]2csc(CCO)c2C)c(N)n1
growth inhibition (DIPGX29): 0.631% | growth inhibition (DIPGX37): -0.256% | growth inhibition (DIPGX7): -1.44% | growth inhibition (DIPGX9): 0.746% | growth inhibition (HGGX39): 1.92% | growth inhibition (HGGX6): 1.62% | growth inhibition (HNSC): -1.01% | growth inhibition (SUDIPGIV): -0.371% | growth inhibition (SUDIPGVI): 0.498% | growth inhibition (SUDIPGXIII): 0.53%

C[C@]12CC[C@@H]3c4ccc(O)cc4CC[C@H]3[C@@H]1CCC2=O
growth inhibition (DIPGX29): 0.142% | growth inhibition (DIPGX37): 1.98% | growth inhibition (DIPGX7): 2.55% | growth inhibition (DIPGX9): 1.67% | growth inhibition (HGGX39): 3.84% | growth inhibition (HGGX6): 0.36% | growth inhibition (HNSC): 1.29% | growth inhibition (SUDIPGIV): 1.87% | growth inhibition (SUDIPGVI): 0.844% | growth inhibition (SUDIPGXIII): -0.509%
